Rows were chosen to be rich in hits. Some 7.5% of all compounds tested hit in one or more screens of this group.
Gal4-VP16 FLuc = inhibits Gal4-VP16 luciferase reporter, ROR gamma counter-screen. Drosophila S2 Gal4-VP16 UAS-luciferase, luminescence, 20 h. Potency, µM (top dose mostly 53.6 µM), for inactives: at the top dose activity, negative = inhibition, actives largely listed as inhibitors. 310,000 compounds, 3.5% hits. AID 2546;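 note: Gal4-VP16 expression switched on by copper sulfate through the metallothionein promoter; potency is the fitted concentration of half-maximal effect; nearly all actives have a fitted effect of over 50% in size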
B2AR arrestin = beta2AR (human) beta-arrestin recruitment activity. P07550. beta-arrestin recruitment to beta2AR, cell-based reporter. 330,000 compounds, 0.02% hits. Potency, µM (doses to about 46.1 µM), without a hit: at the top dose activation, most hits filed as activators;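 note: potency is the fitted concentration of half-maximal effect; 0% = DMSO controls and full agonism = EC100 isoproterenol or metaproterenol; nearly all actives have a fitted effect of over 65% in size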
RORgamma inh = ROR gamma (mouse) transcription inhibition | P51450 | Drosophila S2 Gal4-RORgamma UAS-luciferase reporter, 20 h | Potency, µM (highest dose often 53.6 µM), for inactives: at the highest dose activity change, negative = inhibition, usual class: inhibitors | 310,000 compounds, 5.4% hits | AID 2551; note: potency is the fitted concentration of half-maximal effect; nearly all actives have a fitted effect of over 60% in size
Target sequence (P51450 whole entry, looked up, the tested form may be a part): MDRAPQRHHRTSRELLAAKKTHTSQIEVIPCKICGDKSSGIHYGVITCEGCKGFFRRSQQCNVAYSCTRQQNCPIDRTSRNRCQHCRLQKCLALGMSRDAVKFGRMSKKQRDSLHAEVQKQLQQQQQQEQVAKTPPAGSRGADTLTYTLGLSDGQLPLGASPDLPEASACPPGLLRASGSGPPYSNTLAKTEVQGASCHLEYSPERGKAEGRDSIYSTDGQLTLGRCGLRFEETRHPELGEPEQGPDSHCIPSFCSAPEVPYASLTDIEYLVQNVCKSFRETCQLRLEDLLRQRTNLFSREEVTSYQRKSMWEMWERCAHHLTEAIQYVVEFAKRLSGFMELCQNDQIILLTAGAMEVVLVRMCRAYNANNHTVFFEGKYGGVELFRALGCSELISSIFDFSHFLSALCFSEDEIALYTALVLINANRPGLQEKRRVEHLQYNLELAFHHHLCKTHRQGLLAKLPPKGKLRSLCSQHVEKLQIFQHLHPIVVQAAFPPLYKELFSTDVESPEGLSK
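In this cell-based reporter format, copper sulfate (700 uM final) drives Gal4–ROR gamma fusion expression from a metallothionein promoter in Drosophila Schneider cells; compounds preincubated 1 hr, reporter read after 20 hr at ambient temperature.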
TSHR antag = blocks TSH signaling through the human TSH receptor | 330,000 compounds, 0.2% hits | AID 504810 | P16473 | TSHR-expressing cells, TSH-stimulated cAMP HTRF, 2 h; active compounds read low | activity change, negative = inhibition, % at 11.5 µM;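 active = activity change below a set negative limit, meaning inhibition stronger than a set level, cut at about -70% in these data; inconclusive = activity change between two set negative limits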
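Inhibition of cAMP made by TSHR-expressing cells under TSH stimulation (4nM final, EC80; 2 h, 37 deg C) is quantified with a one-step lysis HTRF kit, anti-cAMP cryptate versus cAMP-d2.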
ELG1 DNA repair = blocks ELG1-dependent DNA repair in HEK293T cells; HEK293T ELG1-luciferase reporter, luminescence, 16 h; DNA damage induced by 5-fluorouridine; Potency, µM (doses to about 46.1 µM), for the others: at the highest dose activity change, negative = inhibition, most hits filed as inhibitors; 330,000 compounds, 2.3% hits; AID 504467; note: potency is the fitted concentration of half-maximal effect; nearly all actives have a fitted effect of over 55% in size
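5-Fluorouridine DNA damage + compound/DMSO, 2,000 cells/well, 16 h, 37 °C/5% CO2. ONE-Glo, 30 min RT, luminescence. Readout = decrease in reporter signal.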
* = called active by the depositor; ? = inconclusive; · = no result given; [ ] = another dose, or the depositor's remark. Unless noted, calls come from the whole dose curve; as a rule, active = well fitted curve in the direction sought with a large enough effect; inconclusive = small, poorly fitted or top-dose-only effect, or another doubt; inactive = no such curve, though single readings can be large; an effect the other way counts as inactive or inconclusive. Unless noted, % is set by controls: 0 for no effect and ±100 for the full control effect.

SMILES	Gal4-VP16 FLuc	B2AR arrestin	RORgamma inh	TSHR antag	ELG1 DNA repair
CCCCNC(=S)N/N=C/c1ccccc1F	3.16µM*	3.4%	2.51µM*	30.6	7.9%
O=c1ccc(-c2ccc(S(=O)(=O)NCC3CCN(Cc4ccccc4F)CC3)s2)n[nH]1	-8.6%	-0.5%	18.1%	-8.9	-4.9%
COc1cc(NC(=O)c2cc(-c3ccccc3)on2)cc(OC)c1OC	-3.5%	-0.5%	-15.4%	-14.9	?
Cc1ccc(/C=N/NC(=O)CSc2nc3ccccc3s2)o1	4.1%	-1.5%	-32.6%	-1.4	?
O=C(O)c1ccc(C2CCCCC2)cn1	?	0.1%	7.94µM*	3.3	6.8%
CCN1C(=O)[C@H]2[C@H]3[C@H](O)[C@H](O)C/C(=N/NC(=O)OCc4ccccc4)[C@H]3CC[C@@H]2C1=O	-8.1%[10 µM]	·	4.6%[10 µM]	·	·
Cc1ccc(CS(=O)Cc2ccc(C(=O)NCc3ccc(OC(C)C)cc3)o2)cc1 (stereo not given)	4.7%	-0.5%	11.9%	0.0	7.3µM*
O=C(C1CCN(S(=O)(=O)c2cccc3nsnc23)CC1)N1CCc2ccccc21	-2.6%	-2.0%	30.1%	-13.3	?
Cc1cnc(NC(=O)c2cccs2)s1	?	-1.6%	?	-7.5	?
COc1ccc([C@]23Cc4cc(C#N)ccc4C(O2)c2c(cc(C)n(-c4ccccc4)c2=O)O3)cc1	-0.3%[10 µM]	-0.3%[9.22 µM]	-1.0%[10 µM]	·	·
O=C(NNC(=O)C1CC1c1ccccc1)Nc1ccccc1 (stereo not given)	-3.2%	-0.5%	1.3%	9.1	-2.8%
Cc1[nH]n(C(N)=S)c(=O)c1N=Nc1cccc(Cl)c1	1.58µM*	-1.0%	0.282µM*	-8.3	?
O=C(NCc1ccccn1)C1(C(F)(F)F)C/C(=C\Cc2ccccc2)CCCO1 (stereo not given)	8.0%	·	14.8%	·	·
CS(=O)(=O)/C(C#N)=C\c1cnc(S(=O)(=O)c2ccccc2)s1	7.94µM*	5.6%	10µM*	3.3	24.2%
COc1cccc(NC(=O)c2oc3ccc(S(=O)(=O)N4CCOCC4)cc3c2C)c1	2.9%	-0.2%	?	-21.9	20.6µM*
COC(=O)C1=C[C@@H](C(=O)OC)[C@@H]2C3=C(C(=O)[C@]2(C)NC(=O)c2ccccc2)[C@H](C)[C@@H]2C(=O)NC(=O)[C@@H]2[C@@H]3C1	2.4%	·	-12.3%	·	·
CCC1(c2ccc(F)cc2)NC(=O)N(CC(=O)Nc2ccc(-c3nc4ccc(C)cc4s3)cc2)C1=O (stereo not given)	-13.8%	0.3%	0.447µM*	5.5	?
O=C(CN1CCN(c2cccc(Cl)c2)CC1)Nc1ccc([N+](=O)[O-])cc1C(=O)Nc1ccccc1F	-8.6%	-0.4%	34.4%	-7.2	14.6µM*
COc1cccc(-c2nn(-c3ccccc3)cc2CN(C)Cc2c(C)nc3ccccn23)c1	?	0.3%	7.08µM*	-0.1	?
O=C(CCC(=O)Nc1ccccc1Cl)NNC(=O)Nc1cccc([N+](=O)[O-])c1	-13.9%	-3.7%	16.7%	0.6	12.1%
COCCn1c(=O)c(-c2ccc(OC)cc2)nc2cnc(N3CCNCC3)nc21	-16.4%	·	-18.2%	·	·
CCNc1ncc2nc(-c3ccccc3)c(=O)n(C)c2n1	21.8%	·	2.5%	·	·
O=C(c1cc(-c2ccccc2Cl)nc2ccccc12)N1CCN(c2ccccc2O)CC1	·	-0.2%	·	-5.3	13µM*
Cc1c(O)ccc2c(CN3CCN(C/C=C/c4ccccc4)CC3)cc(=O)oc12	-9.4%	0.4%	28.7%	-6.9	18.3µM*
Cc1nc(-c2ccc(C(=O)Nc3cccc(Br)c3)cc2)cs1	-21.8%	-0.6%	-36.1%	-32.2	?
SMILES	Gal4-VP16 FLuc	B2AR arrestin	RORgamma inh	TSHR antag	ELG1 DNA repair
c1ccc(-c2noc(-c3ccc4ccccc4c3)n2)nc1	2.24µM*	0.1%	2.51µM*	-0.4	?
Cc1noc(C)c1-c1nccc(NCc2ccccc2)n1	4.6%	·	-5.3%	·	·
O=C(CCNC(=O)c1ccc(Cl)cc1)NNC(=O)c1ccc(F)cc1	·	0.2%	·	2.3	15.3%
COc1cccc(CN(C)CC(=O)Nc2sc3c(c2C#N)CCC3)c1OC	4.7%	-0.2%	1.3%	-5.0	11.6µM*
COc1cccc(-c2ccc3ncnc(NCc4cccc(C)c4)c3c2)c1	·	0.2%	·	-9.1	16.4µM*
O=C(CNc1cc(S(=O)(=O)N2CCOCC2)ccc1NCC1CCCO1)Nc1ccc(C(F)(F)F)cc1 (stereo not given)	·	-0.4%	·	34.3	?
Cc1ccc(S(=O)(=O)Nc2ccnc3ccccc23)cc1	6.7%	-0.9%	13.9%	0.0	-12.4%
COC(=O)c1ccc(CS(=O)(=O)c2ccc(C)cc2)o1	16.4%	0.0%	32.3%	-4.3	-2.5%
Cc1cccc(NC2=C/C(=N/S(=O)(=O)c3cccs3)c3ccccc3C2=O)c1	-2.6%	-1.0%	0.6%	15.7	4.11µM*
O=C(O)c1nc(NCCc2ccccc2)ncc1Cl	-12.5%	0.0%	1.3%	1.6	-2.0%
COc1ccc(/C=N/NC(=S)SC)cc1OC	3.16µM*	7.0%	1.58µM*	6.7	13.3%
COC(=O)C(Cc1ccc(O)cc1)NC(=O)c1ccc2c(c1)OCCO2 (stereo not given)	2µM*	0.2%	0.631µM*	-6.9	?
CCCCNC(=O)NS(=O)(=O)c1ccc(C(=O)O)cc1	4.5%	·	-13.4%	·	·
CN(C)c1ccc(/C=N\NC(=S)SCN2C(=O)C3CCC(C)(C2=O)C3(C)C)cc1 (stereo not given)	?	0.5%	0.316µM*	14.6	?
CCc1ccc(-c2cc(C(=O)N/N=C/c3ccco3)[nH]n2)cc1	2.2%[10 µM]	0.1%	20µM*	-7.3	8.0%
Cc1cccc(NC(=O)c2cc(NC(=O)c3ccco3)ccc2Cl)n1	0.0%	-0.2%	39.1%	-0.9	11.6µM*
COc1cc(C2CC(=O)Oc3ccc(O)cc32)cc(OC)c1OC (stereo not given)	-11.5%	·	4.5%	·	·

Assay outcomes as filed in PubChem.
